Assay [1] in a line: Nuclear factor erythroid 2-related factor 2/antioxidant responsive element (Nrf2/ARE) small molecule agonists: luciferase reporter gene qHTS assay in human keratinocytes (AID 1919969). Also: nearly all actives have a fitted effect of over 35% in size. Also: potency is read from the fitted curve at half-maximal effect. On the technique in general: Reporter assays use an easily measured gene product as a stand-in for the process of interest.
Assay [2] addresses Gonadotropin-releasing hormone receptor (Homo sapiens) (UniProt P30968). Put plainly: Human gonadotropin-releasing hormone receptor (GnRHR) small molecule agonists, calcium flux assay in GnRHR-HEK293 cells (AID 1920063). Also: nearly all actives have a fitted effect of over 35% in size. Put shortly:
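Fluorescence kinetics (480 nm excitation, 540 nm emission; 3 min, 1 s steps) report calcium mobilisation in human GnRHR-HEK293 cells in agonist mode. Dye incubation: 1 h, 37 C.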

Assay [3] addresses KiSS-1 receptor (Homo sapiens) (UniProt Q969F8). The assay can be described thus: Human kisspeptin (KISS1R) small molecule agonists, calcium flux assay in KISS1R-HEK293 cells (AID 1920064; active = well fitted activation curve with a large enough effect in the repeat runs). Put shortly:
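Measures KISS1R agonism through calcium-sensitive dye fluorescence in stably transfected HEK293 cells, read for 3 min after pin-tool compound delivery; 15-point titrations in triplicate.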
A general note: Calcium assays in cells follow changes in intracellular calcium, usually with a dye or a luminescent sensor.

The nature of assay [4]: G protein-coupled receptor (GPCR) small molecule agonists, calcium flux assay: HEK293 wild type cell line counter screen (AID 1920065). Put shortly:
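Readout: fluorescence at 480 nm excitation/540 nm emission, sampled at 1 s intervals for 3 min. Cells had been cultured 18 h, then dye-loaded 1 h at 37 C before compound or ATP addition.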

A short description of assay [5]: p53 small molecule agonists, cell-based qHTS assay with rat liver microsomes (AID 1963578). Summed up: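 Each plate received p53RE-bla cells, then compound, then rat liver microsomes and NADPH (both 0.5 mg/mL final). Plates were held 16 h at 37 C, and beta-lactamase activity was detected with LiveBLAzer over 2 h.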
On the technique in general: Quantitative high-throughput screening tests each substance at several concentrations.

Assay [6] is described as follows: p53 small molecule agonists, cell-based qHTS assay with human liver microsomes: qHTS cell viability counter screen (AID 1963579). Also: nearly all actives have a fitted effect of over 45% in size. Put shortly:
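Tox21 library compounds, delivered from DMSO stocks, were tested on p53RE-bla cells together with 0.5 mg/mL human liver microsomes and 0.5 mg/mL NADPH (final) over 16 h at 37 C; CellTiter-Glo luminescence served as the cytotoxicity measure.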

Assay [7] can be described thus: p53 small molecule agonists, cell-based qHTS assay with rat liver microsomes: qHTS cell viability counter screen (AID 1963580). Also: nearly all actives have a fitted effect of over 45% in size. Summed up: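 Viability is assessed in parallel with the p53 reporter read: HCT-116 p53RE-bla cells receive compounds plus rat microsomes and NADPH (0.5 mg/mL final apiece), incubate 16 h at 37 C, and then CellTiter-Glo luminescence is recorded.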

Assay [8] can be described thus: p53 small molecule agonists, cell-based qHTS assay (AID 1963582; active = well fitted activation curve with a large enough effect in the signal ratio in the repeat runs, not every such curve was filed as active; the % refers to the signal ratio). Summed up:
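Compounds are pin-transferred in DMSO onto p53RE-bla cells and incubated 16 h at 37 C. The B/G FRET beta-lactamase substrate is then applied for 2 h at RT and fluorescence recorded.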

Assay [9] concerns the target 5-hydroxytryptamine receptor 2A (Homo sapiens) (UniProt P28223). The assay can be described thus: 5-hydroxytryptamine receptor 2A (HTR2A) small molecule agonists, cell-based qHTS assay (AID 1963587). Also: nearly all actives have a fitted effect of over 30% in size. Summed up:
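CHO cells stably expressing human HTR2A, plated 18 h, loaded with calcium dye 1 h at 37 C. Agonist mode: compounds added and intracellular calcium fluorescence recorded kinetically for 2 min at 1 sec intervals.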

The target of assay [10] is Muscarinic acetylcholine receptor M1 (Homo sapiens) (UniProt P11229). Put plainly: Cholinergic receptor muscarinic 1 (CHRM1) small molecule antagonists, cell-based qHTS assay (AID 1963588). Also: nearly all actives have a fitted effect of over 40% in size. Also: potency is read from the fitted curve at half-maximal effect. Put shortly:
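CHRM1-CHO calcium-flux assay, antagonist mode. Cells were seeded 18 h, dye-loaded 1 h at 37 C and given compound for 5 min at RT, then acetylcholine was added at 50nM. FDSS fluorescence was read 3 min; 15 concentrations, three runs.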

Assay [11] has the same target. Put plainly: Cholinergic receptor muscarinic 1 (CHRM1) small molecule agonists, cell-based qHTS assay (AID 1963589). Also: nearly all actives have a fitted effect of over 35% in size. Also: potency is read from the fitted curve at half-maximal effect. Summed up:
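Each compound was tested at 15 concentrations across three independent runs on dye-loaded CHO cells stably expressing human CHRM1, reading intracellular calcium fluorescence kinetically at 1 sec intervals.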

Assay [12] is described as follows: cAMP Responsive Elements (CRE) small molecule agonists, cell-based qHTS assay (AID 1963590). Also: potency is read from the fitted curve at half-maximal effect. Put shortly: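 Cell line: CRE-bla HEK 293T; medium DMEM/10% dialyzed FBS/0.1 mM NEAA/1 mM pyruvate/25 mM HEPES; 3 h compound exposure; beta-lactamase FRET readout after 2 h substrate loading at RT.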
The nature of assay [13]: cAMP Responsive Elements (CRE) small molecule antagonists, cell-based qHTS assay (AID 1963591; active = well fitted inhibition curve with a large enough effect in the signal ratio in the repeat runs, not every such curve was filed as active; the % refers to the signal ratio). Put shortly: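 Inhibition of NKH477-driven (0.25 uM final) CRE-beta-lactamase signal in HEK293T cells, 3 h compound exposure at 37 °C, detected by FRET substrate fluorescence.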
Assay [14] deals with Beta-2 adrenergic receptor (Homo sapiens) (UniProt P07550). The assay can be described thus: Adrenergic beta2 receptor (ADRB2) small molecule antagonists, cell-based qHTS assay (AID 1963592). Also: nearly all actives have a fitted effect of over 50% in size. Also: potency is read from the fitted curve at half-maximal effect. As to activity change, negative = inhibition: series mostly up to about 92 µM. Summed up: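 Cells (CHO, stable ADRB2 overexpression) incubated 18-20hr at 37C; compounds added from DMSO; agonist mix (1nM isoproterenol, 100uM IBMX, 25uM Ro-20-1724) added; 0.5hr RT; d2-cAMP and anti-cAMP-cryptate added; 1hr RT; 665/615 nm read.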
Chain of Beta-2 adrenergic receptor (Homo sapiens) (P07550 whole entry, looked up): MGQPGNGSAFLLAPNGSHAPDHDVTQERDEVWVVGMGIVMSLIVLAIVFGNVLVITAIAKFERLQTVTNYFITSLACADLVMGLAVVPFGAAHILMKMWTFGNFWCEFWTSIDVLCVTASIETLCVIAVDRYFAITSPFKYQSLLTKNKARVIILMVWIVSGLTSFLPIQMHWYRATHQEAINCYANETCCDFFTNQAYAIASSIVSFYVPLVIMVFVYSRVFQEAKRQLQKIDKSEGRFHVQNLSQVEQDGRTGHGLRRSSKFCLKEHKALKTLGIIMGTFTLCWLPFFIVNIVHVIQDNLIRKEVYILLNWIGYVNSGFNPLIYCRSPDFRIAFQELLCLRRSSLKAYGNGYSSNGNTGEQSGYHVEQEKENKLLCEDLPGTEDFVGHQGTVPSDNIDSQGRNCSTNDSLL

Assay [15] has the same target. Put plainly: Adrenergic beta2 receptor (ADRB2) small molecule agonists, cell-based qHTS assay (AID 1963593).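 Also: CHO cells stably overexpressing human ADRB2.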 Summed up: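 CHO cells stably over-expressing ADRB2 were plated overnight at 37C, then dosed with compounds plus a stimulation mix containing 100uM IBMX and 25uM Ro-20-1724 for 0.5hr at room temperature. cAMP was measured by HTRF competition, 1hr.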
For assay [16], the target named is D(2) dopamine receptor (Homo sapiens) (UniProt P14416). The assay can be described thus: Dopamine D2 receptor (DRD2) small molecule agonists, cell-based qHTS assay (AID 1963594). Also: nearly all actives have a fitted effect of over 35% in size. Put shortly:
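HEK293 cells stably expressing human DRD2, pre-treated with PDE inhibitor Ro20-1724 (0.1 mM final) and compound 10 min at room temperature, then stimulated with NKH477 (200nM […]) for 30 min. cAMP read by HTRF (665/620 nm).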

Assay [17] has the same target. Put plainly: Dopamine D2 receptor (DRD2) small molecule antagonists, cell-based qHTS assay (AID 1963595; active = well fitted inhibition curve with a large enough effect in the signal ratio in the repeat runs, with a control signal flat; the % refers to the signal ratio). Summed up:
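DRD2-HEK293; 0.1 mM Ro20-1724; cpd 10 min RT; NKH477 200 nM + quinpirole 12 nM, 30 min RT; HTRF cAMP (cAMP-d2/anti-cAMP cryptate), 665/620 nm ratio after 1 h.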

A short description of assay [18]: p53 small molecule agonists, cell-based qHTS assay with human liver microsomes (AID 1963577).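 Also: p53 response element beta-lactamase reporter cells with liver microsomes plus NADPH.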 Summed up: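 Metabolically competent format: test substances, human liver microsomes and NADPH (both 0.5 mg/mL final) incubated with p53RE-bla cells 16 h at 37 C. Beta-lactamase reporter signal then quantified by fluorescence.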
Assay [19] addresses 5-hydroxytryptamine receptor 2A (Homo sapiens) (UniProt P28223). Put plainly: 5-hydroxytryptamine receptor 2A (HTR2A) small molecule antagonists, cell-based qHTS assay (AID 1963586). Also: nearly all actives have a fitted effect of over 45% in size. Put shortly: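 Antagonist-mode intracellular calcium assay: DOI (4 nM) added after 5 min compound pre-incubation at room temperature to dye-loaded HTR2A-CHO cells. Fluorescence followed for 3 min, sampled every second.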

A short description of assay [20]: p53 small molecule agonists, cell-based qHTS assay: qHTS cell viability counter screen (AID 1963581). Also: nearly all actives have a fitted effect of over 45% in size. Summed up: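 In the same plates used for the p53 bla reporter, HCT-116 cells given compounds for 16 h at 37 C received CellTiter-Glo; luminescence was recorded 30 min later at room temperature.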

The structures appear in SMILES notation. A number with no mark means an inactive call. Results filed as inconclusive are left out. Calls of active or inactive are those of the source. Unless noted, calls follow the shape of the full dose curve.
% is scaled to controls: 0 for no effect and ±100 for the full control effect.

Chain of Muscarinic acetylcholine receptor M1 (Homo sapiens) (P11229 whole entry, looked up): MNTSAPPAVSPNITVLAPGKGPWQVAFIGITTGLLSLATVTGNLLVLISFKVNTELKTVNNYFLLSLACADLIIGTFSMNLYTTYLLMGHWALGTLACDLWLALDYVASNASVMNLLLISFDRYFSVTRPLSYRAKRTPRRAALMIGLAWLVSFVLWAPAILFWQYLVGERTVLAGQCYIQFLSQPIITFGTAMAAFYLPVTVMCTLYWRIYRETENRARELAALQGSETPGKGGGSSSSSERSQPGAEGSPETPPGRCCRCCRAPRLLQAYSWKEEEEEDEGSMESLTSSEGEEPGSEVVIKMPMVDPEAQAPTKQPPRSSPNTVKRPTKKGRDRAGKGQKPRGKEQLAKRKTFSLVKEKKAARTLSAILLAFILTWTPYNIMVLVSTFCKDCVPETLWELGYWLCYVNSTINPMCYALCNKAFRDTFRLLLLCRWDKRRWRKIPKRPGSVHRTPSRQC
Chain of 5-hydroxytryptamine receptor 2A (Homo sapiens) (P28223 whole entry, looked up): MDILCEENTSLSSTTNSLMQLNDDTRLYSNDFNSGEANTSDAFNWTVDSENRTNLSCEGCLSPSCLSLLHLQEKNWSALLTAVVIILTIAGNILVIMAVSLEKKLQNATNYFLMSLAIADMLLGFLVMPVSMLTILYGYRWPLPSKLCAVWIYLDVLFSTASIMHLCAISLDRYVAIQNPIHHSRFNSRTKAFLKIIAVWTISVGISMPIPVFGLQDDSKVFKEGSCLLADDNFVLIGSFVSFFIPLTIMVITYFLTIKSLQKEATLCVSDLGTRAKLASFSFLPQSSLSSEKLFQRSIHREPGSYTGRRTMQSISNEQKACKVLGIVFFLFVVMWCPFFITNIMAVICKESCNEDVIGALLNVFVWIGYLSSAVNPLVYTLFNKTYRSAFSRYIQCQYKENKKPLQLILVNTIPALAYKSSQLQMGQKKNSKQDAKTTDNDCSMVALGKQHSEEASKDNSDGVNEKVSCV
Chain of KiSS-1 receptor (Homo sapiens) (Q969F8 whole entry, looked up): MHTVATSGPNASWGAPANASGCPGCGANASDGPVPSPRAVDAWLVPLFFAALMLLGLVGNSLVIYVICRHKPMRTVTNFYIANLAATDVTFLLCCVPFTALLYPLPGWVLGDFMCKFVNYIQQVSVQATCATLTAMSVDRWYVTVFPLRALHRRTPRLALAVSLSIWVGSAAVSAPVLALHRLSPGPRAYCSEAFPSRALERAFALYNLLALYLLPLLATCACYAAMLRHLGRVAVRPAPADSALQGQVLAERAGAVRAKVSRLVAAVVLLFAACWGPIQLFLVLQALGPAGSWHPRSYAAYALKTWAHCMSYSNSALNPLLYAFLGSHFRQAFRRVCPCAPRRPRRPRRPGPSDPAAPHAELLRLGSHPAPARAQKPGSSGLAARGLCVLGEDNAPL
Chain of D(2) dopamine receptor (Homo sapiens) (P14416 whole entry, looked up): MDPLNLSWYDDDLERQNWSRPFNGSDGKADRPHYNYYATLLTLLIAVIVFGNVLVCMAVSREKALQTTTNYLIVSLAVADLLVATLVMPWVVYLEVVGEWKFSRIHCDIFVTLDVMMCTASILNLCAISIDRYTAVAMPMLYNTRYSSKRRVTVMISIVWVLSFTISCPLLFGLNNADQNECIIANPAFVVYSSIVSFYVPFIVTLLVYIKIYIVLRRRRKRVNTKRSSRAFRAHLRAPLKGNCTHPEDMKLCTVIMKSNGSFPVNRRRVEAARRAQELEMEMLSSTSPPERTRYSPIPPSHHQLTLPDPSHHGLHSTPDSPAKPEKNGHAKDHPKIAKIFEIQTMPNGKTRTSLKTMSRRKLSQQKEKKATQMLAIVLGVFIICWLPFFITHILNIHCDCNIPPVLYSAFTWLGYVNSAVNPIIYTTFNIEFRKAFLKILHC
Chain of Gonadotropin-releasing hormone receptor (Homo sapiens) (P30968 whole entry, looked up): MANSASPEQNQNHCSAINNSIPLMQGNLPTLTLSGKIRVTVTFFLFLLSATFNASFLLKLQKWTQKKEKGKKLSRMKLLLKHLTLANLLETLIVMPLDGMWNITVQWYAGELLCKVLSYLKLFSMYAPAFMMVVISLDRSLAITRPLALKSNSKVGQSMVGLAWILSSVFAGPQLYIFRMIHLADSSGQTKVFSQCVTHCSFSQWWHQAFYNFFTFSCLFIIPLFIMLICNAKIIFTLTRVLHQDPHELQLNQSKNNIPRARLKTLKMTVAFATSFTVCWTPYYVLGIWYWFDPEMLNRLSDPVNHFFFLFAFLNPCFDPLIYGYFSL

As to `Cn1ccc2cc3c(cc21)CCN3C(=O)Nc1cccnc1`, the activity, positive = activation in assay [1] was 26.3% [at 19 µM]. The activity change in [2] is -0.165% [at 11.8 µM, hits give high values]. Further, the activation is -2.7% [at 15.8 µM] in assay [3]; 0.454% [at 11.8 µM] in [4]; -2.12% [at 13.6 µM] in [5]; -0.168% [at 13.5 µM] in [8]; -6.77% [at 15.9 µM] in assay [9]; -0.375% [at 15.8 µM] in assay [11]. Besides, the activation in [12] was 13.1% [at 19 µM]; in assay [15] it was -9.02% [at 19 µM]; in assay [16], 16.6% [at 19 µM]. The activity change, negative = cytotoxicity is -7.75% [at 13.5 µM] in assay [6] and -3.54% [at 13.5 µM] in [7]. The activity, negative = inhibition in assay [10] is 8.54% [at 12.6 µM]. Moreover, the activity change, negative = inhibition was 0.0268% [at 18.9 µM] in assay [13], 0.687% [at 19 µM] in assay [14] and -0.697% [at 18.9 µM] in [17].
For `CC[C@H]1CC[C@H](NCc2cc3c(cc2OC)[C@H]2C[C@H]2C(=O)N3C)[C@H](c2ccccc2)N1`, the Potency in [1] is 30.6 µM (active); in assay [10], 47.2 nM (active). Besides, the Potency entry in assay [2], in assay [3], in [4], in [18], in assay [6] and in assay [19] was “inactive” in each case. The Potency entry in [9], in assay [11], in assay [13], in assay [14], in assay [16] and in [17] was “inactive” throughout.
Turning to `COc1cc2nc(N3CCN(C(=O)C4COc5ccccc5O4)CC3)nc(N)c2cc1OC` (stereo not drawn), the Potency entry in [1], in assay [2], in assay [3], in assay [4], in assay [5] and in assay [6] was “inactive” each time. In addition, the Potency entry in [7], in assay [20], in assay [8], in [12] and in assay [17] was “inactive” each time. Moreover, in assay [14], the Potency is 26.6 µM (active).
As to `CCCCCCC(C)OC(=O)COc1nc(F)c(Cl)c(N)c1Cl` (stereo not drawn), the Potency entry in [1], in assay [2], in assay [3], in assay [4], in assay [5] and in assay [6] was “inactive” each time. Besides, the Potency entry in [8], in assay [19], in assay [9], in assay [10], in [11] and in [14] was “inactive” throughout. For the same molecule, the Potency entry in [16] and in [17] was “inactive” each time.
In the case of `O=C=Nc1ccc(Cl)c(Cl)c1`, the Potency entry in [1], in assay [2], in [3], in assay [4], in [5] and in assay [6] was “inactive” in each case. Also, the Potency result in assay [7], in assay [20], in assay [8], in [19], in assay [9] and in [11] was “inactive” in each case. The Potency entry in assay [12], in assay [13], in assay [14], in assay [16] and in assay [17] was “inactive” each time.
Turning to `CC(O)C#CC(C)O` (stereo not drawn), the Potency in assay [1] is 21.5 µM (active). Besides, the Potency entry in [2], in [3], in [4], in assay [18], in assay [7] and in assay [20] was “inactive” throughout. Also, the Potency entry in assay [19], in assay [9], in assay [11], in assay [12], in assay [14] and in [16] was “inactive” in each case. Moreover, in assay [17], the Potency entry is “inactive”.
With `O=C[C@@H](O)[C@H](O)[C@H](O)CO`, the Potency result in assay [1], in [2], in assay [3], in [4], in assay [18] and in assay [6] was “inactive” throughout. In addition, the Potency result in assay [7], in assay [20], in assay [8], in assay [9], in assay [10] and in assay [11] was “inactive” each time. The Potency result in [12], in [13], in assay [14], in [15], in assay [16] and in [17] was “inactive” each time.
As for `COc1cc(-c2ccc(=O)[nH]n2)ccc1OC(F)F`, the Potency result in [1], in assay [2], in assay [3], in assay [4], in [5] and in assay [6] was “inactive” throughout. Also, the Potency result in assay [7], in [8], in [9], in assay [10], in [13] and in assay [14] was “inactive” in each case. Further, the Potency entry in assay [15], in assay [16] and in [17] was “inactive” in each case. The Potency in assay [11] is 3.8 nM (active); in assay [12], 13.3 µM (active).

The record behind these values is PubChem BioAssay (Tox21).
